Measurements published in PubChem BioAssay (NCI).
This is part of a sample that, as a whole, favours compounds with a hit. Of some 83,000 tested, about 20% had one in any assay.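 Compound tested at a single concentration for 48 hours in 96-well plates; a percent growth value below 10 was scored as active.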 Active and inactive are the calls of the source.

What was measured:
Experiment in all cases: NCI-60 one-dose screen, 48 h (100 = growth as untreated, 0 = no growth, -100 = all killed)
Conditions in all cases: 10 µM unless noted
SK-MEL-2 melanoma = tested on: SK-MEL-2 melanoma
SN12C renal = tested on: SN12C renal
UO-31 renal = tested on: UO-31 renal
TK-10 renal = tested on: TK-10 renal
ACHN renal = tested on: ACHN renal
CAKI-1 renal = tested on: CAKI-1 renal
A498 renal = tested on: A498 renal
CCRF-CEM leukemia = tested on: CCRF-CEM leukemia
MOLT-4 leukemia = tested on: MOLT-4 leukemia
EKVX NSCLC = tested on: EKVX NSCLC

Measured: growth

CN1CCN(c2ccc3cc(-c4nc5ccccc5[nH]4)c(=O)oc3c2)CC1
inactive: SK-MEL-2 melanoma 105% | SN12C renal 93.7% | UO-31 renal 65.5% | TK-10 renal 119% | ACHN renal 89.3% | CAKI-1 renal 84.8% | A498 renal 86.3% | CCRF-CEM leukemia 73.6% | MOLT-4 leukemia 88.4%

Cc1ccc(Cn2c(-c3nonc3N)nc3ccccc32)cc1
inactive: SK-MEL-2 melanoma 78.2% | SN12C renal 96.3% | UO-31 renal 66.2% | TK-10 renal 90.4% | ACHN renal 92.3% | CAKI-1 renal 69.7% | A498 renal 40.4% | CCRF-CEM leukemia 67.2% | MOLT-4 leukemia 56.2%

Cc1oc2nc[nH]c(=O)c2c1C(=O)/C=C/c1ccc(Cl)cc1
inactive: SK-MEL-2 melanoma 55.7% | EKVX NSCLC 62% | UO-31 renal 37.9% | TK-10 renal 32.3% | ACHN renal 27.2% | CAKI-1 renal 26.1% | A498 renal 62.4% | MOLT-4 leukemia 40.7%

Cc1c(C(=O)NCc2ccccc2)[n+](=O)c2cc(F)ccc2n1[O-]
inactive: SK-MEL-2 melanoma 40.8% | EKVX NSCLC 114% | UO-31 renal 39.4% | TK-10 renal 138% | ACHN renal 102% | CAKI-1 renal 79.7% | A498 renal 101% | CCRF-CEM leukemia 52.5% | MOLT-4 leukemia 130%

Cc1cc2c(C(C)C)c(O)c(O)c(C=NCCCCC(=O)O)c2c(O)c1-c1c(C)cc2c(C(C)C)c(O)c(O)c(C=NCCCCC(=O)O)c2c1O
inactive: SK-MEL-2 melanoma 43.6% | EKVX NSCLC 38.4% | UO-31 renal 74.2% | TK-10 renal 49% | ACHN renal 62% | CAKI-1 renal 73.1% | A498 renal 56.3% | CCRF-CEM leukemia 29.8% | MOLT-4 leukemia 34.9%

COC1=CC(c2ccc[nH]2)=N/C1=C\c1[nH]c(C)c(C(=O)CCCCC(=O)NCc2ccccc2)c1C
active: CAKI-1 renal -9.17%
inactive: SK-MEL-2 melanoma 97.1% | SN12C renal 44.9% | UO-31 renal 13.9% | TK-10 renal 45.8% | ACHN renal 50.2% | A498 renal 89.1% | CCRF-CEM leukemia 39.2% | MOLT-4 leukemia 70.1%

COc1ccc(/C=N/NC(=O)Cn2c(Cc3cccc4ccccc34)nc3ccccc32)cc1
inactive: SK-MEL-2 melanoma 99.5% | SN12C renal 93.1% | UO-31 renal 72.1% | TK-10 renal 105% | ACHN renal 107% | CAKI-1 renal 83.8% | A498 renal 85.5% | CCRF-CEM leukemia 91% | MOLT-4 leukemia 69.5%

C/C(=C\c1csc(C)n1)[C@@H]1C[C@@H]2O[C@]2(C)CCC[C@H](C)[C@H](O)[C@@H](C)C(=O)C(C)(C)[C@@H](O)CC(=O)N1
active: SK-MEL-2 melanoma -46.7% | EKVX NSCLC -25.6% | UO-31 renal -85.7% | TK-10 renal -68% | ACHN renal -100% | CAKI-1 renal -88.4% | A498 renal -28.7% | CCRF-CEM leukemia -80.7% | MOLT-4 leukemia -27.5%

Cc1cc2c(c(=O)o1)C(c1ccc(OC(=O)N3CCOCC3)cc1)C(C#N)=C(N)O2 (centres undefined)
inactive: SK-MEL-2 melanoma 91.3% | SN12C renal 108% | UO-31 renal 90.2% | TK-10 renal 95.6% | ACHN renal 102% | CAKI-1 renal 95.2% | A498 renal 106% | CCRF-CEM leukemia 111% | MOLT-4 leukemia 98.3%

O=[N+]([O-])c1cccc(-c2cc(-c3cc(Br)ccc3O)[nH]n2)c1
active: CCRF-CEM leukemia 8.04% | MOLT-4 leukemia 4.68%
inactive: SK-MEL-2 melanoma 24% | EKVX NSCLC 18.1% | UO-31 renal 20.1% | TK-10 renal 12.5% | ACHN renal 10.2% | CAKI-1 renal 40.5% | A498 renal 40%

CCCS(=O)(=O)c1nc(NC2CC2)cc(-c2ccc3c(ccn3C3CC(C)(C)NC(C)(C)C3)c2)n1
active: SN12C renal -77.9% | UO-31 renal -66.1% | TK-10 renal -56% | ACHN renal -90.3% | CCRF-CEM leukemia -13.7%
inactive: SK-MEL-2 melanoma 54.5% | CAKI-1 renal 85.1% | A498 renal 108% | MOLT-4 leukemia 55.9%

CC(Br)C(O)c1cc2c(cc1Br)OCO2 (centres undefined)
inactive: SK-MEL-2 melanoma 115% | EKVX NSCLC 104% | UO-31 renal 88.6% | TK-10 renal 114% | ACHN renal 109% | CAKI-1 renal 90.5% | A498 renal 127% | CCRF-CEM leukemia 101% | MOLT-4 leukemia 104%

CC1Cc2c(N(C)C)ncnc2N(C)c2ccc(O)cc21 (centres undefined)
inactive: SK-MEL-2 melanoma 89.6% | EKVX NSCLC 71.3% | UO-31 renal 80.2% | TK-10 renal 95.9% | ACHN renal 101% | CAKI-1 renal 70.7% | A498 renal 76.7% | CCRF-CEM leukemia 85.3% | MOLT-4 leukemia 75.6%

COc1ccc(C2CC(c3cccs3)=NN2c2ccc(S(=O)(=O)NC(=O)Nc3ccc(C)cc3)cc2)cc1 (centres undefined)
inactive: SK-MEL-2 melanoma 60.9% | SN12C renal 111% | UO-31 renal 85.7% | TK-10 renal 96.8% | ACHN renal 96.6% | CAKI-1 renal 95.8% | A498 renal 109% | CCRF-CEM leukemia 87.9% | MOLT-4 leukemia 94.4%

COc1cc2nc(SCc3cc(OC)c(OC)c(OC)c3)n(Cc3ccccc3)c(=O)c2cc1OC
inactive: SN12C renal 41.2% | UO-31 renal 34.7% | TK-10 renal 64.3% | ACHN renal 39.2% | CAKI-1 renal 25.7% | CCRF-CEM leukemia 23% | MOLT-4 leukemia 16.7%
active: SK-MEL-2 melanoma -9.82% | A498 renal -5.24%
